The results in this text go back to PubChem BioAssay (NCI).

About 79,000 compounds went through this panel and 15% of them were active in at least one assay; those are over-represented in the sample as a whole. A number with no mark means an inactive call. Active and inactive are the calls of the source. Cut-off read from the data, not from the text of the source: active = growth inhibition above about 70%; inactive = the rest.

The nature of the assay: NCI Yeast Anticancer Drug Screen. Data for the wt1 strain (AID 149).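 Note: 0% = growth of vehicle-treated wt1 cultures.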 The note with it: S. cerevisiae wt1 strain (SPY 50644) growth inhibition, active compounds read high. The method, then: Growth inhibition of yeast strains with defined genetic alterations is measured as a screen for potential anti-cancer activity. Selected strains with alterations in DNA damage repair or cell cycle control were exposed to compounds and growth inhibition was measured relative to vehicle treated controls. The strain used in this assay is wt1

With `Nc1cc(F)cc2c1-c1ccc(F)cc1C2`, the growth inhibition is, setting by setting: (at 1.2 µM) -3%; (at 3.7 µM) -4%; (at 11.0 µM) -4%; (at 33.0 µM) 10%; (at 100.0 µM) 90% (active).

As for `CC(=O)C1(O)Cc2c(O)c3c(c(O)c2C(OC2CC(N)C(O)C(C)O2)C1)C(=O)c1ccccc1C3=O` (stereo not given), the growth inhibition reads like this: (at 1.2 µM) 25%; (at 3.7 µM) 31%; (at 11.0 µM) 88% (active); (at 33.0 µM) 96% (active); (at 100.0 µM) 98% (active).

Turning to `CCN(CC)N=Nc1c(C(N)=O)n[nH]c1C`, the growth inhibition runs as follows: (at 1.2 µM) -6%; (at 3.7 µM) -5%; (at 11.0 µM) -7%; (at 33.0 µM) -5%; (at 100.0 µM) 0%.

`Cc1cc(O)c2c(c1O)C(=O)C13C(=C2O)C(=O)C2C(O)C1C1C(O)C3C(=O)C3=C(O)c4c(O)cc(C)c(O)c4C(=O)C321` (stereo not given): the growth inhibition (at 1.2 µM) was -7%; the growth inhibition (at 3.7 µM) was 2%; the growth inhibition (at 11.0 µM) is 38%; the growth inhibition (at 33.0 µM) is 80% (active); the growth inhibition (at 100.0 µM) was 85% (active).

`O/N=C/C1c2ccccc2-c2ccccc21`: the growth inhibition runs as follows: (at 1.2 µM) -4%; (at 3.7 µM) -4%; (at 11.0 µM) -7%; (at 33.0 µM) 20%; (at 100.0 µM) 49%.

As to `Nc1cc(S(N)(=O)=O)ccc1SSc1ccc(S(N)(=O)=O)cc1N`, the growth inhibition runs as follows: (at 1.2 µM) 1%; (at 3.7 µM) -2%; (at 11.0 µM) 0%; (at 33.0 µM) 12%; (at 100.0 µM) 51%.

In the case of `O=C(/C=C/c1cccc(Br)c1)c1ccc(Cl)cc1`, the growth inhibition (at 1.2 µM) was -46%; the growth inhibition (at 3.7 µM) is -44%; the growth inhibition (at 11.0 µM) was -12%; the growth inhibition (at 33.0 µM) is 9%; the growth inhibition (at 100.0 µM) was 63%.

In the case of `S=C1SCN(CCc2ccccc2)CN1CCc1ccccc1`, the growth inhibition (at 1.2 µM) is 16%; the growth inhibition (at 3.7 µM) was -1%; the growth inhibition (at 11.0 µM) is 46%; the growth inhibition (at 33.0 µM) is 45%; the growth inhibition (at 100.0 µM) is 10%.
